# DT40 TDP1 CPT = DT40-hTDP1 cell growth loss with CPT | chicken DT40 Tdp1-/-;hTDP1 cells + 20 nM CPT, ATP luminescence, 48 h | Potency, µM (top dose mostly 46.2 µM), for inactives: at the highest dose activity change, negative = growth inhibition, usual class: inhibitors | actives 12% (n = 420,000) | AID 686979; also: potency is read from the fitted curve at half-maximal effect; nearly all actives have a fitted effect of over 55% in size
#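 Cell growth measured by CellTiter-Glo luminescence after a minimum 48 h, 37 C compound exposure with 20 nM CPT in Tdp1-knockout DT40 cells stably expressing hTDP1, seeded 400/well; qHTS titration format.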
# IL-1B inflam inh = blocks inflammasome-driven IL-1 beta release | THP-1 LPS/ATP IL-1B secretion, AlphaLISA, 16 h; hits give low values | activity change, % at 57.5 µM | actives 4.7% (n = 360,000); in the data active = activity change below about -50%; inconclusive = mostly about -30% to -49%
#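 THP-1 cells pretreated 1 hr with compounds (up to 57.5 uM final), then stimulated with LPS (250 ng/mL final) plus ATP (1.25 mM final); secreted IL-1B measured by AlphaLISA after 16 hr, decreased signal indicating inhibition.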
# Six1-Eya2 inh = inhibitors of human Six1/Eya2 interaction; AID 651725; actives 0.56% (n = 360,000); activity change, % (test concentration not listed); AlphaScreen GST-Six1/His-Eya2 binding, biochemical; hits give low values; in the data active = activity change below about -65%; inconclusive = mostly about -30% to -63%
# Target sequence (O00167 whole entry, looked up): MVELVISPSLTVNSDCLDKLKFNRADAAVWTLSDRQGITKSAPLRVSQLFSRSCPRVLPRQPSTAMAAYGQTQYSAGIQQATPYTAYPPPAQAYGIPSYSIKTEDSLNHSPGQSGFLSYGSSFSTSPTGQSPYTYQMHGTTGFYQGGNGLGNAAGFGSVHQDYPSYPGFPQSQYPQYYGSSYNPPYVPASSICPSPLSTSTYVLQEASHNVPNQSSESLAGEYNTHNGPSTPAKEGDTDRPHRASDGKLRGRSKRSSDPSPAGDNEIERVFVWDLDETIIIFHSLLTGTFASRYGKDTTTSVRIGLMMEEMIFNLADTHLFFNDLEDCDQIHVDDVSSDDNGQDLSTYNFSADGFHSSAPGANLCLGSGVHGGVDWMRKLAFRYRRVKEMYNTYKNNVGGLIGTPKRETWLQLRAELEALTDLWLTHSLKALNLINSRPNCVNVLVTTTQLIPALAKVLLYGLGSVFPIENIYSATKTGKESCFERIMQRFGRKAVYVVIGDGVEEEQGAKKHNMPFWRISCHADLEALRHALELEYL
# Target sequence (Q15475 whole entry, looked up): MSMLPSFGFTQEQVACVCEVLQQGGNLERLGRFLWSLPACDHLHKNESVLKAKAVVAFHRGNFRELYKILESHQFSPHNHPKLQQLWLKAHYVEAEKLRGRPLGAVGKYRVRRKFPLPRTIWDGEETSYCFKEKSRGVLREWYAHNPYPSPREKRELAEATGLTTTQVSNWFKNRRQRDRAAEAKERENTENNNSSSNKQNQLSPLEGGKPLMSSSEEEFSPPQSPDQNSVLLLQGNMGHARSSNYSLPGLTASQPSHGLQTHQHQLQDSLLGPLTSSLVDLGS
#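 Compounds are tested against tagged Six1 and Eya2 proteins bridged by glutathione donor and nickel acceptor beads; after a one-hour incubation at 37 °C without light, AlphaScreen emission is recorded.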
# TDP1 block = blocks human tyrosyl-DNA phosphodiesterase 1. Q9NUW8. recombinant TDP1, AlphaScreen DNA substrate cleavage. Potency, µM (highest dose often 130 µM), for the others: at the highest dose activity change, negative = inhibition, hits mostly inhibitors. actives 0.28% (n = 350,000). AID 485290; also: potency is read from the fitted curve at half-maximal effect; nearly all actives have a fitted effect of over 40% in size
#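 Enzyme-compound mixtures sat 15 min at room temperature, followed by a 5 min reaction with 15 nM final substrate and 10 min with AlphaScreen beads. Recombinant human Tdp1 was used at 1 nM final.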
# CtBP-E1A inh = blocks the CtBP interaction with E1A; AlphaScreen GST-E1A/His-CtBP binding, 1536-well; hits give low values; actives 0.49% (n = 340,000); activity change, % (test concentration not listed); in the data active = activity change below about -65%; inconclusive = mostly about -30% to -63%
#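 Steps: dispense buffer (Tris pH 8.0, NaCl 300 mM, TCEP 1 mM, BSA, Tween 20); add 5X protein mix (GST-E1A, His-CtBP, 125 nM each); pin 23 nL compound; 2 h at 37 °C, dark; add 5X beads (50 ug/mL); 1 h; read.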
# DT40 TDP1 no CPT = qHTS for Inhibitors of human tyrosyl-DNA phosphodiesterase 1 (TDP1): qHTS in cells in absence of CPT | DT40 Tdp1-/- hTDP1 cells, no CPT, ATP luminescence, 48 h | Potency, µM (top dose mostly 46.2 µM), for the others: at the top dose activity change, negative = growth inhibition, hits mostly inhibitors | actives 15% (n = 420,000); also: potency is read from the fitted curve at half-maximal effect; nearly all actives have a fitted effect of over 55% in size
#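 A cellular qHTS used chicken DT40 cells lacking endogenous Tdp1 but carrying stably transfected human TDP1. Compounds were applied without camptothecin, and cell growth kinetics were judged by ATP-dependent luminescence after ≥48 hr.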
# The depositor's hits bear a star; i = inactive; ? = inconclusive; nt = no result shown; [ ] = another dose, or the depositor's remark. Rows were chosen to be rich in hits. Some 18% of all compounds tested hit in one or more screens of this group. Unless noted, calls follow the shape of the dose curve; as a rule, active = well fitted curve in the direction sought with a large enough effect; inconclusive = small, poorly fitted or top-dose-only effect, or another doubt; inactive = no such curve, though single readings can be large; an effect the other way counts as inactive or inconclusive. % is scaled to controls: 0 for no effect and ±100 for the full control effect.
SMILES,DT40 TDP1 CPT,IL-1B inflam inh,Six1-Eya2 inh,TDP1 block,CtBP-E1A inh,DT40 TDP1 no CPT
Cc1cc(Cl)ccc1N=c1ssnc1Cl,13µM*,?,-1,3%,-3,16µM*
CCC(=O)N1Cc2cc(C(=O)NCC(F)(F)F)nc(-c3cccc(-c4cncnc4)c3)c2[C@@H]1CCO,21µM*,-1,0,nt,5,?
O=C(NC(NC(=S)Nc1ccccc1O)C(Cl)(Cl)Cl)c1ccco1 (stereo not drawn),?,-8,4,-4%,-5,18µM*
Fc1ccccc1C(NCCc1ccc(Cl)cc1)c1nnc(-c2ccccc2)o1 (stereo not drawn),18µM*,nt,nt,-5%,nt,?
COC1=CC(=O)C=C(OC)C1=O,0.65µM*,-107*,3,6%[56.1 µM],2,0.82µM*
CCOC(=O)c1cccc(NC(=O)c2cncc(Br)c2)c1,0%,10,12,2%,-17,-19%
CC1(CC(=O)N/N=C/c2cc3c(cc2Br)OCO3)OCCO1,11%,?,8,2%,11,8%
CN(C)c1cc[n+](/C(C(=S)Nc2ccc(SC(F)F)cc2)=C(/[O-])c2ccccc2)cc1,13µM*,-10,0,0%,4,10µM*
Cc1ccc(CCNC(=O)c2ccc(CSc3nc4ccncc4n3Cc3ccc(F)cc3)cc2)cc1,16µM*,nt,nt,8%,nt,16µM*
O=C(O)c1nn(-c2ccccc2)nc1-c1nn(-c2ccccc2)nc1C(=O)O,-7%,3,-1,-11%,1,1%
CCCCN(CCCC)C1=Nc2ccccc2N/C1=C(/C#N)C(=O)OCC,21µM*,-7,1,-1%,15,21µM*
O=C(N1CCCC1)C12CC3CC(CC(Cl)(C3)C1)C2,?,25,8,nt,nt,?
CCOC(=O)NC(=O)/C(C#N)=N\Nc1ccc(Cl)cc1,-4%,2,5,8%,2,-16%
c1ccc(Oc2ccc(-c3ccnc4nc(N5CCOCC5)nn34)cc2)cc1,15µM*,-68*,9,3%,0,16µM*
COc1ccc(Nc2nc(N)nc(CSC(=S)N3CCN(C)CC3)n2)cc1,-14%,-11,0,4%,nt,?
CCN(C(=O)CN1C(=O)c2ccccc2Sc2ccc(C(=O)OC)cc21)c1cccc(C)c1,?,nt,nt,7%,nt,23µM*
Cc1ccc2nc(Nc3nc(CSc4nnnn4-c4ccccc4)cc(=O)[nH]3)nc(C)c2c1,-91%,-12,2,2%,6,-98%
O=C(CSc1nnc(CNC(=O)c2cccs2)o1)c1ccc(Cl)cc1,21µM*,-58*,12,7%,0,?
CCCSc1nc2sc3c(c2c(=O)[nH]1)CC(C)CC3 (stereo not drawn),?,11,-5,8%,2,16µM*
Cc1ccc(N2CCN(C(=O)c3nn(C)c4c3CS(=O)(=O)c3ccccc3-4)CC2)c(C)c1,18µM*,-21,-1,5%,nt,21µM*
CC(=O)c1cccc(NC(=O)c2ccc3c(c2)c(C)c(C)n3Cc2ccc(Cl)cc2)c1,15µM*,nt,nt,3%,nt,9.2µM*
O=C(/C=C/c1ccc(F)cc1)NC(=S)NNC(=O)[C@H]1C[C@@H]1c1ccccc1,?,18,-15,-2%,nt,23µM*
Cc1noc(C)c1COc1cccc(C(=O)OCC(=O)N2CC(=O)Nc3ccccc32)c1,0.58µM*,83,0,4%,4,0.65µM*
COc1ccc(OC)c(Nc2nc(-c3cccs3)cs2)c1,-1%,?,-20,5%,8,-20%
O=C(CN(Cc1ccc(F)cc1)S(=O)(=O)c1ccccc1)N1CCCCC1,?,-11,0,-2%,4,16µM*
SMILES,DT40 TDP1 CPT,IL-1B inflam inh,Six1-Eya2 inh,TDP1 block,CtBP-E1A inh,DT40 TDP1 no CPT
CC(C)CCC(CCN1CCOCC1)c1ccc2c(c1)OCO2 (stereo not drawn),?,-9,-12,-3%,-16,?
N#Cc1cccc(NC(=O)c2cncn2-c2ccccc2)c1,24%,-18,16,0%,3,-1%
Cc1ccc(Cl)cc1NC(=S)N(Cc1cccnc1)Cc1ccccc1Cl,-12%,-7,1,5%,3,-25%
c1cncc(CNc2nc(-c3ccoc3)nc3ccccc23)c1,?,nt,nt,nt,nt,21µM*
CCOC(=O)c1ccccc1NC(=O)COC(=O)c1ccc(C)c(S(=O)(=O)N2CCOCC2)c1,-6%,2,-1,0%,3,-14%
CCC(CC)C(=O)Nc1cccc(S(=O)(=O)c2cccc(NC(=O)C(CC)CC)c2)c1,-17%,35,2,5%,-5,-2%
OC[C@H]1O[C@@H](n2cnc3c(Nc4ccccc4)ncnc32)[C@H](O)[C@H]1O,nt,nt,nt,-3%[56.1 µM],nt,nt
O=C(c1ccc(S(=O)(=O)Cc2cc(F)ccc2F)c([N+](=O)[O-])c1)N1CCOCC1,6.5µM*,-100*,-4,nt,2,7.3µM*
CC(NC(=O)c1sc2ncccc2c1-n1cccc1)c1ccccc1 (stereo not drawn),?,nt,nt,5%,nt,23µM*
O=C(CSCc1ccccc1)N1CCN(S(=O)(=O)c2ccc(F)cc2)CC1,-1%,28,0,1%,4,-12%
COc1ccc2nc(SCC(=O)Nc3ccccc3)[nH]c2c1,?,-21,0,-3%,-5,-13%
COc1cccc(Cn2c(=O)n(-c3ccccc3C)c(=O)c3c2c2cc(C)ccc2n3C)c1,18µM*,nt,nt,0%,nt,13µM*
Cc1ccc(CNC(=O)CN2NS(=O)(=O)c3ccccc3C2=O)cc1,-12%,10,6,nt,-2,0%
O=C(c1cc(-c2cccnc2)nc2ccccc12)N1CCCc2ccccc21,?,-11,-4,4%,-16,?
